Target: T1, Aspartate--tRNA(Asp/Asn) ligase (Mycobacterium tuberculosis (strain ATCC 25618 / H37Rv)) (UniProt P9WFW3)
T1 sequence (whole entry): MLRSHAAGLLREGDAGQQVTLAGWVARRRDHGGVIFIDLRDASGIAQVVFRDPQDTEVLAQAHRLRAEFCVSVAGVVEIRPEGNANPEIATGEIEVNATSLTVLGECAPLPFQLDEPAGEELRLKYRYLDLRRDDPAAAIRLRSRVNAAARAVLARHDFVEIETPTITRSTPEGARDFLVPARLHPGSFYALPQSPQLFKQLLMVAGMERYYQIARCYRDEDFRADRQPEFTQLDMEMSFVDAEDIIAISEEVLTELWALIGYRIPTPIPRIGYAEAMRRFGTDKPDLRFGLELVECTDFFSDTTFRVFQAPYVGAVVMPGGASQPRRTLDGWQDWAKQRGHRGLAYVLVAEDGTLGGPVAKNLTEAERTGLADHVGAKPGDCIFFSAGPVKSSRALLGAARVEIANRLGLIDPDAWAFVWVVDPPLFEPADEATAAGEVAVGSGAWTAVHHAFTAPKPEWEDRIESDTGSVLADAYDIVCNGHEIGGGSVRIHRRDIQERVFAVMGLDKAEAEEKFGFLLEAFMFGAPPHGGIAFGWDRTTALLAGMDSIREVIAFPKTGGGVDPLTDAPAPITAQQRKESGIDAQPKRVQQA
Assay: Assay for Asp RNA synthetase-1 from Mycobacterium tuberculosis
Format: functional
Set-up: scale not given: in the data most compounds retested in dose-response had high values
Conditions: 30 µM

Structure (SMILES) | Percent Effect
Cc1cnn(C2CN(Cc3nc(-c4ccco4)no3)C2)c1 | -7.28%
CCn1c(Cn2cncn2)nnc1C1CCN(C(=O)CCSC)CC1 | 1.37%
COC(=O)NCc1cc2n(n1)CCCN(C(C)=O)C2 | -4.82%
CS(=O)(=O)N[C@@H]1CN(C(=O)c2ccccn2)[C@@H]2CCCO[C@@H]21 | -4.14%
COCCC(=O)N1CCC2(COCc3cnc(N4CCOCC4)nc32)C1 (stereo not given) | 1.66%
Cc1noc(C)c1C(=O)N1CCCC1c1c(C)nn(C)c1Cl (stereo not given) | -3.2%
CCc1n[nH]c(C2CN(C(=O)c3ncoc3C(C)C)CCO2)n1 (stereo not given) | 2.8%
Cn1cc(C(=O)Nc2ccc3c(c2)CN(C(=O)c2ccco2)CC3)nn1 | 5.79%
CSCCC(CO)NC(=O)c1sc(-c2ccccc2Cl)nc1C (stereo not given) | -2.58%
Cn1ccc(CN2CCC(CO)CC2)cc1=O | -0.422%
CCOc1ccc(CN2CCN(C(=O)c3ccc(C)n3C)CC2)cc1 | 2.42%
Cc1ccc(OC2(C(=O)O)CCN(C(=O)c3ccc(F)cc3)CC2)cn1 | -4.69%
CCc1nc(C2CCCN2C(=O)CCNS(C)(=O)=O)no1 (stereo not given) | -7.34%
c1ccc(-c2nc(CN3CCCC(Cn4cncn4)C3)no2)cc1 (stereo not given) | -9.3%
Cc1nnc(CCNC2CCN(c3ncnc4c(C)csc34)CC2)s1 | 0.208%
C[S+]([O-])c1nncn1CC(=O)c1cccc(Cl)c1 (stereo not given) | -0.917%
Cc1noc(C(C)C)c1C(=O)N1CCCN(Cc2cscn2)CC1 | -4.35%
COc1ccccc1OCCN1CCCC(c2cc(C(N)=O)[nH]n2)C1 (stereo not given) | 0.0735%
O=C(c1ccco1)N1CCC2(CC1)C(=O)NCCN2CC1CC1 | 10.6%
CN(C(=O)c1ccccn1)c1nc2c(s1)CCc1c-2cnn1C | 50%

Structure (SMILES) | Percent Effect
CCc1nc(CN2CCCC(N(C)Cc3cnc(C)s3)C2)no1 (stereo not given) | -0.259%
COc1ccc(NC(=O)NC(C)(C)c2noc(C)n2)cc1 | -6.73%
O=C(Cn1nc(-c2ccc(F)cc2)oc1=O)NCc1ccc(F)cc1 | -2.48%
Cc1cc(-c2cnc(NCc3cccnc3)nc2C(C)(C)C)on1 | 2.07%
O=C(Cc1ccsc1)N1CCCC(c2n[nH]c3nccnc23)C1 (stereo not given) | -5.85%
CCOc1cc(CNC(=O)N2CCC(Cc3cnn(C)c3)C2)ccn1 (stereo not given) | -2.52%
CN1CCCC(Cc2ccnc3ccncc23)CC1 (stereo not given) | -3.5%
Cc1ccc(OCC(O)CN2CCC(Cn3cccn3)CC2)cc1 (stereo not given) | -1.46%
Cc1ccc(C)c(NC(=O)N(C)Cc2cnn(C)c2)c1 | -1.13%
CC(C)N1CCC(Cc2cc(-c3ccccc3C(=O)O)ncn2)CC1 | -0.134%
CN1N=C(C(=O)Nc2cc(F)ccc2OCC2CCCO2)CCC1=O (stereo not given) | -1.12%
CCC1c2cccn2CCN1C(=O)c1ccc2nonc2c1 (stereo not given) | 4.26%
Cc1ccc(=O)n(CC2(O)CCN(Cc3cc(C)c(O)c(C)c3)CC2)n1 | -3.32%
CN(C)CC1CN(CCOc2cccc(C#N)c2)CCO1 (stereo not given) | -0.815%
Nc1cc(N2CCCC2c2cnccn2)ncn1 (stereo not given) | 6.36%
COCC(=O)N1CCCn2c(CN3CCCCC3)nnc2C1 | 1.5%
CC(C)c1noc(C(C)N2CCN(Cc3ccco3)CC2)n1 (stereo not given) | 0.141%
O=C1CC2(CCN(S(=O)(=O)c3cccs3)C2)CN1c1ccccc1 (stereo not given) | 3.64%
NCc1cn(-c2ccccc2C(=O)NCc2ccccc2)cn1 | -1.51%
Cc1nc(CNC(C)c2ccc(OCC(=O)NC3CC3)cc2)cs1 (stereo not given) | 2.43%
